# Measurements: PubChem BioAssay
# Target: Pro-neuregulin-1, membrane-bound isoform (Homo sapiens) (UniProt Q02297)
# Assay: small molecules binding neuregulin-1 protein – biochemical, small-molecule microarray, fluorescence 635/667, psychiatric disease protein project, primary screen (AID 1075);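 also: score combines 667 nm spot fluorescence with signal to noise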
# Conditions: NRG1 binding, 635 nm fluorescence, higher = more signal
# Pro-neuregulin-1, membrane-bound isoform (Homo sapiens), sequence (Q02297 whole entry, looked up, canonical isoform): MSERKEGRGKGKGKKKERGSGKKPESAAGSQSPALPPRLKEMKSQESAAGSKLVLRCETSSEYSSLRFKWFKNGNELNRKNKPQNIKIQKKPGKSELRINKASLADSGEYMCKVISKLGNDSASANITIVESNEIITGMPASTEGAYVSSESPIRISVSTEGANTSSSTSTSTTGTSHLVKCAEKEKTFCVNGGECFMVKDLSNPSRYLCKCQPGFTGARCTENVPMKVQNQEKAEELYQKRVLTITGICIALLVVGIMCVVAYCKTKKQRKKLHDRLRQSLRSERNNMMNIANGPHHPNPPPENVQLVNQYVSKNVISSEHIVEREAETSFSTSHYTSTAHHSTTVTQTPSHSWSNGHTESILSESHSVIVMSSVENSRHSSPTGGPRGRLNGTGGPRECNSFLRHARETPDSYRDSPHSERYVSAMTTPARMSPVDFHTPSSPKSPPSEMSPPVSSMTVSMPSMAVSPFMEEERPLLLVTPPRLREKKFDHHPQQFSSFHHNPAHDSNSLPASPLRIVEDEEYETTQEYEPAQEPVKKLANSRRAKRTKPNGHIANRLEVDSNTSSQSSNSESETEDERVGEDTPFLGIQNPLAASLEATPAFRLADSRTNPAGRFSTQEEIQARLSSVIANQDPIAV
row,SMILES,composite z-score
1,O=C(OCCF)C1=CCC(c2cccc(Cl)c2)O1 (configuration not stated),-0.0442
2,COC(=O)[C@@]1(Cc2ccc(OC)cc2)[C@H]2c3cc(C(=O)N4CCCC4)n(Cc4ccccn4)c3C[C@H]2CN1C(=O)c1ccccc1,2.1
3,CC(C)=CCCC(C)=CC(O)C1C=CC2C(=O)N(c3ccccc3)C(=O)C2N1Nc1ccccc1 (configuration not stated),1.17
4,[N-]=[N+]=NCc1ccccc1[C@H]1OC(c2ccc(OCCCO)cc2)=N[C@@]1(CCS(=O)(=O)c1ccccc1)C(=O)N1CCOCC1,2.18
5,COC(=O)[C@@]1(Cc2ccccc2)[C@H]2c3cc(C(=O)N4CCCC4)n(Cc4ccc(C)o4)c3C[C@H]2CN1C(=O)c1ccccc1,1.37
6,CC(C)OC(=O)CC(=O)CC(O)c1ccc(C#N)cc1 (configuration not stated),0.366
7,[N-]=[N+]=NCc1ccccc1C[C@]1(C(=O)O)N=C(c2ccc(OCCCO)cc2)O[C@H]1c1ccccc1,1.09
8,COC(=O)[C@@]1(Cc2ccc(OC)cc2)[C@H]2c3cc(C(=O)N(C)C)n(Cc4c(OC)[nH]cc(C)c4=O)c3C[C@H]2CN1C(=O)c1ccccc1,1.92
9,O=c1cccc(CCc2ccccc2)o1,0.93
10,CCCCCCCCCCC(O)C1C=CC2C(=O)N(Cc3ccccc3)C(=O)C2N1n1cnnc1 (configuration not stated),0.919
11,COC(=O)C[C@@H]1C[C@H](C)[C@]2(O1)C(=O)N(Cc1ccccc1)c1ccc(NC(C)=O)cc12,-0.12
12,C=CCOC(=O)[C@@H]1[C@H]2C(=O)O[C@H](c3ccccc3)[C@H](c3ccccc3)N2[C@H](c2ccc(OCCOC(=O)[C@@H]3C[C@@H]4C(=O)NCC(=O)N4[C@@H]3c3cccc(OCCO)c3)cc2)[C@@]12C(=O)Nc1ccc(I)cc12,1.29
